Tests used:
Test in all cases: PBM binding z-score (relative to random genomic background probes); higher = stronger binding; sequences stand for … in GC…GCGATTGACAGCGTAGAATGAAGG
[1] = system: PPARg:RXRa DBDmut IVT, anti-RXR (DBD mutation: RXRa K156A/R161A, NR concentration 270 nM, RXRa partner concentration 90 nM)
Procedure, shortened: (§1)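 The probes on custom Agilent 4×180K protein-binding microarrays were double-stranded, with 34-nt variable regions bearing direct-repeat seeds, single-nucleotide variants, half-site ablations and random human genomic background sequences. Incubation lasted 1 h with ligand-free nuclear receptor dimers in PBS pH 7.4, 2% milk, 0.02% Triton X-100, 1 mM DTT, 0.2 mg/mL BSA and 0.4 mg/ml salmon testes DNA. Antibodies against each partner (one per run) detected bound dimers, and fluorescence scans were regression-normalized. Binding z-scores take the random background probes as reference.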

[2] = system: PPARg:RXRa IVT, anti-PPARg (NR concentration 270 nM, RXRa partner concentration 90 nM)
Procedure, shortened: as §1

[3] = system: PPARg DBDmut:RXRa IVT, anti-PPARg (DBD mutation: PPARg1 K132A/R137A, NR concentration 270 nM, RXRa partner concentration 90 nM)
Procedure, shortened: as §1

[4] = system: PPARg DBDmut IVT, anti-PPARg (DBD mutation: PPARg1 K132A/R137A, NR concentration 270 nM)
Procedure, shortened: as §1

[5] = system: PPARg homodimer (NR concentration 180 nM)
Procedure, shortened: as §1

[6] = system: PXR:RXRa (NR concentration 270 nM, RXRa partner concentration 90 nM)
Procedure, shortened: as §1

[7] = system: PXR homodimer (NR concentration 270 nM)
Procedure, shortened: as §1

[8] = system: RARa:RXR (NR concentration 270 nM, RXRa partner concentration 90 nM)
Procedure, shortened: as §1

[9] = system: RARa homodimer (NR concentration 270 nM)
Procedure, shortened: as §1

[10] = system: RARb:RXRa (NR concentration 270 nM, RXRa partner concentration 90 nM)
Procedure, shortened: as §1

[11] = system: RARb homodimer (NR concentration 270 nM)
Procedure, shortened: as §1

[12] = system: RARg:RXRa (NR concentration 270 nM, RXRa partner concentration 90 nM)
Procedure, shortened: as §1

[13] = system: RARg homodimer (NR concentration 270 nM)
Procedure, shortened: as §1

[14] = system: RXRa DBDmut IVT, anti-RXR (DBD mutation: RXRa K156A/R161A, NR concentration 90 nM)
Procedure, shortened: as §1

[15] = system: RXRa homodimer (NR concentration 180 nM)
Procedure, shortened: as §1

[16] = system: THRa:RXRa (NR concentration 90 nM, RXRa partner concentration 90 nM)
Procedure, shortened: as §1

[17] = system: THRa homodimer (NR concentration 90 nM)
Procedure, shortened: as §1

[18] = system: VDR homodimer (NR concentration 270 nM)
Procedure, shortened: as §1

Question: How did the PBM binding z-score [1] turn out when TCATATAGATAAAGGTGAAAGTCGAACGATATGA was run?
Answer: 2.13

Question: And the PBM binding z-score [2]?
Answer: 1.9

Question: What about the PBM binding z-score [3] of the same sequence?
Answer: 1.06

Question: What about the PBM binding z-score [4] of the same sequence?
Answer: 1.29

Question: And the PBM binding z-score [5]?
Answer: 1.18

Question: What about the PBM binding z-score [6] of the same sequence?
Answer: 0.893

Question: What about the PBM binding z-score [7] of the same sequence?
Answer: -0.0494

Question: What about the PBM binding z-score [8] of the same sequence?
Answer: 1.43

Question: And the PBM binding z-score [9]?
Answer: 0.832

Question: What about the PBM binding z-score [10] of the same sequence?
Answer: 1.61

Question: And the PBM binding z-score [11]?
Answer: 1.08

Question: And the PBM binding z-score [12]?
Answer: 1.29

Question: And the PBM binding z-score [13]?
Answer: 1.2

Question: And the PBM binding z-score [14]?
Answer: 1.18

Question: And the PBM binding z-score [15]?
Answer: 1.9

Question: What about the PBM binding z-score [16] of the same sequence?
Answer: 0.819

Question: And the PBM binding z-score [17]?
Answer: -0.268

Question: And the PBM binding z-score [18]?
Answer: -0.308

Question: What does the source list for TAGCCTAGGTCATGTGGGCCAGTATAGTGTCGGC?
Answer: PBM binding z-score [1]: 1.81; PBM binding z-score [2]: 3.41; PBM binding z-score [3]: -0.502; PBM binding z-score [4]: -0.513; PBM binding z-score [5]: 0.832; PBM binding z-score [6]: 1.47; PBM binding z-score [7]: -0.447; PBM binding z-score [8]: 2.33; PBM binding z-score [9]: -0.278; PBM binding z-score [10]: 3.81; PBM binding z-score [11]: 3.33; PBM binding z-score [12]: 3.77; PBM binding z-score [13]: 4.65; PBM binding z-score [14]: 0.816; PBM binding z-score [15]: 3.13; PBM binding z-score [16]: 2.97; PBM binding z-score [17]: 1.48; PBM binding z-score [18]: 0.672

Question: Which PBM binding z-score [1] does the source give for TGAATGAGTTTAAAGATCAGGGAACGTGGCGTCG here?
Answer: -0.728

Question: What about the PBM binding z-score [2] of the same sequence?
Answer: -0.0345

Question: What about the PBM binding z-score [3] of the same sequence?
Answer: 0.667

Question: What about the PBM binding z-score [4] of the same sequence?
Answer: -0.281

Question: And the PBM binding z-score [5]?
Answer: 0.122

Question: And the PBM binding z-score [6]?
Answer: 0.802

Question: What about the PBM binding z-score [7] of the same sequence?
Answer: 0.782

Question: What about the PBM binding z-score [8] of the same sequence?
Answer: 0.485

Question: What about the PBM binding z-score [9] of the same sequence?
Answer: 0.41

Question: What about the PBM binding z-score [10] of the same sequence?
Answer: 0.682

Question: And the PBM binding z-score [11]?
Answer: -0.301

Question: What about the PBM binding z-score [12] of the same sequence?
Answer: 0.427

Question: What about the PBM binding z-score [13] of the same sequence?
Answer: 0.222

Question: What about the PBM binding z-score [14] of the same sequence?
Answer: 3.12

Question: And the PBM binding z-score [15]?
Answer: 0.84

Question: What about the PBM binding z-score [16] of the same sequence?
Answer: -0.0905

Question: And the PBM binding z-score [17]?
Answer: -0.483

Question: What about the PBM binding z-score [18] of the same sequence?
Answer: 2.88

Question: With CTCGAAAGGTCGTGCTCAGGTGAGAATACCAAAC as the sequence, how does the PBM binding z-score [1] read?
Answer: 0.69

Question: And the PBM binding z-score [2]?
Answer: 1.89

Question: And the PBM binding z-score [3]?
Answer: 0.151

Question: And the PBM binding z-score [4]?
Answer: 0.41

Question: And the PBM binding z-score [5]?
Answer: 2.63

Question: And the PBM binding z-score [6]?
Answer: 3.35

Question: What about the PBM binding z-score [7] of the same sequence?
Answer: 0.0262

Question: And the PBM binding z-score [8]?
Answer: 4.6

Question: What about the PBM binding z-score [9] of the same sequence?
Answer: 0.317

Question: And the PBM binding z-score [10]?
Answer: 3.93

Question: What about the PBM binding z-score [11] of the same sequence?
Answer: 2.73

Question: What about the PBM binding z-score [12] of the same sequence?
Answer: 5.24

Question: What about the PBM binding z-score [13] of the same sequence?
Answer: 4.09

Question: What about the PBM binding z-score [14] of the same sequence?
Answer: 2.05

Question: What about the PBM binding z-score [15] of the same sequence?
Answer: 4.93

Question: What about the PBM binding z-score [16] of the same sequence?
Answer: 4.12

Question: What about the PBM binding z-score [17] of the same sequence?
Answer: 1.14

Question: What about the PBM binding z-score [18] of the same sequence?
Answer: 0.913

Question: Which results are given for CAAACTAGGTCACCGGAGGGTCAAAGTCCGCATG?
Answer: PBM binding z-score [1]: 8.31; PBM binding z-score [2]: 8.77; PBM binding z-score [3]: 2.75; PBM binding z-score [4]: 0.546; PBM binding z-score [5]: 4.78; PBM binding z-score [6]: 5.16; PBM binding z-score [7]: 0.605; PBM binding z-score [8]: 6.42; PBM binding z-score [9]: 1.73; PBM binding z-score [10]: 4.89; PBM binding z-score [11]: 5.26; PBM binding z-score [12]: 7.83; PBM binding z-score [13]: 6.79; PBM binding z-score [14]: 1.19; PBM binding z-score [15]: 5.89; PBM binding z-score [16]: 4.24; PBM binding z-score [17]: 2.21; PBM binding z-score [18]: 2.78

Question: Which PBM binding z-score [1] does the source give for CATACAGGGTCAGCTAGGCCAGAGGAGGGACGGC here?
Answer: 0.736

Question: And the PBM binding z-score [2]?
Answer: 2.07

Question: And the PBM binding z-score [3]?
Answer: 1.18

Question: And the PBM binding z-score [4]?
Answer: 1.1

Question: And the PBM binding z-score [5]?
Answer: 1.66

Question: What about the PBM binding z-score [6] of the same sequence?
Answer: 2.15

Question: What about the PBM binding z-score [7] of the same sequence?
Answer: -0.08

Question: And the PBM binding z-score [8]?
Answer: 3.04

Question: What about the PBM binding z-score [9] of the same sequence?
Answer: 0.169

Question: And the PBM binding z-score [10]?
Answer: 4.16

Question: And the PBM binding z-score [11]?
Answer: 3.12

Question: What about the PBM binding z-score [12] of the same sequence?
Answer: 4.3

Question: What about the PBM binding z-score [13] of the same sequence?
Answer: 4.65

Question: What about the PBM binding z-score [14] of the same sequence?
Answer: 1.64

Question: And the PBM binding z-score [15]?
Answer: 4.14

Question: And the PBM binding z-score [16]?
Answer: 2.75

Question: What about the PBM binding z-score [17] of the same sequence?
Answer: 0.692

Question: And the PBM binding z-score [18]?
Answer: 1.36

Question: Which results are given for TCAGACAGGGGAAGGTAACTCAGGTACGCAGTCG?
Answer: PBM binding z-score [1]: 2.26; PBM binding z-score [2]: 0.171; PBM binding z-score [3]: 0.134; PBM binding z-score [4]: -0.73; PBM binding z-score [5]: 0.755; PBM binding z-score [6]: 0.624; PBM binding z-score [7]: 0.441; PBM binding z-score [8]: 0.193; PBM binding z-score [9]: 0.801; PBM binding z-score [10]: 0.352; PBM binding z-score [11]: 0.725; PBM binding z-score [12]: 0.0159; PBM binding z-score [13]: -0.128; PBM binding z-score [14]: 1.16; PBM binding z-score [15]: 0.547; PBM binding z-score [16]: 1.38; PBM binding z-score [17]: 1.02; PBM binding z-score [18]: 0.491

Question: TGAATGAGGTTAAAGATGAGGGAACGTGGCGTCG was tested. Which PBM binding z-score [1] did it give?
Answer: 2.54

Question: And the PBM binding z-score [2]?
Answer: 2.8

Question: And the PBM binding z-score [3]?
Answer: 0.619

Question: And the PBM binding z-score [4]?
Answer: 0.196

Question: And the PBM binding z-score [5]?
Answer: 0.933

Question: What about the PBM binding z-score [6] of the same sequence?
Answer: 1.49

Question: What about the PBM binding z-score [7] of the same sequence?
Answer: 0.214

Question: And the PBM binding z-score [8]?
Answer: 2.17

Question: What about the PBM binding z-score [9] of the same sequence?
Answer: 0.368

Question: And the PBM binding z-score [10]?
Answer: 2.1

Question: And the PBM binding z-score [11]?
Answer: 0.748

Question: What about the PBM binding z-score [12] of the same sequence?
Answer: 2.16

Question: What about the PBM binding z-score [13] of the same sequence?
Answer: 1.21

Question: What about the PBM binding z-score [14] of the same sequence?
Answer: 1.33

Question: And the PBM binding z-score [15]?
Answer: 2.86

Question: And the PBM binding z-score [16]?
Answer: 2.4

Question: And the PBM binding z-score [17]?
Answer: 0.742

Question: And the PBM binding z-score [18]?
Answer: 0.849

Source: the supplement of paper PMC6555819
